Compound activity as filed in PubChem.
The entries come from a sample that favours hits as a whole.
Pf Dd2 inh – qHTS Primary assay for Inhibitors of Plasmodium falciparum Dd2 growth in vitro; P. falciparum Dd2 growth, SYBR Green, 72 h; Potency, µM (titrated, usually from 28.9 µM), for inactives: top-dose activity, negative = inhibition, hits mostly inhibitors; actives 4.3% (n = 120,000); AID 1347417, 2020; active means well fitted inhibition curve with a large enough effect;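 further: plate controls were DMSO vehicle for no effect and reference drug for full effect; nearly all actives have a fitted effect of over 65% in size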
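Readout: SYBR Green fluorescence, 485 nm excitation, 535 nm emission, after ~16 h lysis at 37C. Before that, Dd2-infected red cells (2.5% hematocrit) grew 72 h with compound, 29 uM top final concentration.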
Active calls of the source: *; i = inactive; [ ] = remark or other dose. Potency means the concentration at half of the fitted maximal effect.

SMILES	Pf Dd2 inh
COc1ccc(CCNC(=O)Cn2cc(C(=O)c3ccc(F)cc3)c(=O)c3ccc(C)nc32)cc1OC	i
O=C(NCCC1CCN(C(=O)Nc2ccc(F)cc2F)CC1)c1cccc(F)c1	-23%
CCN(C(=O)c1nn(-c2ccc(OC)c(Cl)c2)c(=O)c2c1c1ccccc1n2C)c1cc(OC)ccc1OC	7.9µM*
COc1cc(C(C(=O)O)N(C)Cc2c(C)nn(C)c2C)ccc1N (centres undefined)	-23%
CCCn1nccc1C(=O)N1CCCC(CCc2cccc(C(F)(F)F)c2)C1 (centres undefined)	i
CCOc1ccc(C2NC(=O)N(CC3CC3)C3=C2C(=O)OC3)cc1 (centres undefined)	-19%
COc1cccc(CNC(=O)[C@@H]2C[C@@H](O)CN2C2CCN(C(=O)c3cnccn3)CC2)c1	11%
CCOc1ccc(C(=O)NCCn2cccc2-c2nc(-c3ccccc3)no2)cc1OCC	10µM*
Cc1cn2nnc(C(=O)NC3CCCCCC3)c2c(=O)[nH]1	-14%
O=C(COc1ccc(F)cc1)N1CCC(CCOc2ccccc2F)C1 (centres undefined)	i
Cc1ccc(Cl)cc1N1CCN(C(=O)C2CCCN(Cc3nc(-c4cccc(Cl)c4)oc3C)C2)CC1 (centres undefined)	-4%
CCC1c2nccn2CCCN1C(=O)c1ocnc1C (centres undefined)	9%
COC[C@@H]1CN(Cc2ccc(Br)o2)C[C@H]1C(=O)NC1CC1	1%
CCNC(=O)N1CCCCCNC(=O)CC1c1ccccc1 (centres undefined)	20%
COc1ccc(CNC(=O)C[C@@H]2[C@H](O)CCC3[C@](C)(CO)[C@H](OC(=O)NC4CCCCC4)CC[C@]32C)cc1 (some centres undefined)	-14%
Cc1cccc(OC[C@H]2C[C@@H](N(C)C)[C@H](O)[C@@H]2O)n1	-13%[44.1 µM]
CC1(C)C(=O)N(Cc2ccccc2)[C@H]2CN(Cc3ccc(C(=O)O)cc3)C[C@H]2[S+]1(=O)[O-]	23%
COC(=O)c1ccccc1NC(=O)CSc1nc(-c2ccccc2)cc(C(F)(F)F)n1	2.8µM*
O=C1NCc2ccccc2CC12CCCCN2Cc1ccnc2ccccc12 (centres undefined)	8.9µM*
COC(=O)c1cn([C@H]2CO[C@H]3[C@@H]2OC[C@@H]3NC(=O)NC2CCCCC2)nn1	6%[44.1 µM]
Cc1cc(=O)n(CC(=O)Nc2ccc(C)c(C)c2)c(N(C)Cc2ccccc2)n1	i
Cc1ncc2c(c1CNC(=O)c1ccccc1OC(F)F)CCNC2	-6%
O=C(c1ccc(C(F)(F)F)cc1)N1CCC2(C1)C(=O)N(c1ccccc1)c1ccccc12 (centres undefined)	10µM*
CCc1noc([C@@H]2CC(F)(F)CN2C(=O)c2cc(C3CC3)[nH]n2)n1	21%
CCOC(=O)C1(Cc2ccc(OC)cc2)CCN(C(=O)c2cccc(Cl)c2)CC1	i
SMILES	Pf Dd2 inh
Cc1cnn(CCC(=O)N2CCC3(CCOCC3)CC2)c1	-6%
COc1cc(C(=O)N2CCC(c3nc4ccccc4s3)CC2)cc(OC)c1OC	96%
CN(Cc1ccccc1)C(=O)c1cc(-c2ccncc2)cn1C	-20%
COc1ccccc1C(=O)NC[C@H]1Cn2c(-c3ccc(Cl)cc3)cnc2CO1	11µM*
Cc1ccc2c(c1)C(C[C@H]1CN(C(=O)CC(C)(C)C)CC[C@H]1CC(=O)O)=NCC2	-20%[44.1 µM]
CN(C)c1ccc(-c2nnnn2[C@H]2CO[C@H]3[C@@H]2OC[C@@H]3NS(=O)(=O)c2ccc3ccccc3c2)cc1	-28%
CCc1noc(-c2nc(-c3cccc(F)c3)no2)n1	-3%
Cc1ccc(-c2nnc(Nc3ccc(C(=O)N(C)C)cc3)c3ccccc23)cc1S(=O)(=O)N(C)C	11µM*
CC1Oc2ccc(NC(=O)Cc3cccs3)cc2CN(Cc2ccc(Cl)cc2)C1=O (centres undefined)	i
O=C(C1CC=CC1)N1C[C@@H](COc2ccncc2)[C@H](c2ccccn2)C1	-1%
Cc1cc(Br)ccc1NC(=O)c1c(C)oc2ncnc(N3CCCCC3)c12	-1%
CCC1CCCCN1CCCNC(=O)c1ccc2c(c1)N(Cc1cccc(C)c1)C(=O)c1ccccc1S2(=O)=O (centres undefined)	4µM*
Cc1nc2c(c(-c3ccc(Cl)cc3)n1)CCN(C(=O)Cc1ccc(F)cc1)CC2	-23%
CCCNC(=O)N1CCC(N2CC(OCC3CC3)C23CCCCC3)CC1 (centres undefined)	8.9µM*
N#Cc1cccc(NC(=O)c2ccc3c(c2)N(Cc2cccc(Cl)c2)C(=O)c2ccccc2S3(=O)=O)c1	2.2µM*
O=C(c1ccc(C(F)(F)F)cc1)N1CCC2(CC1)COc1ccccc1CN2	-11%
O=C(CC1CCCN(c2cn[nH]c(=O)c2)C1)N1CCCCC1 (centres undefined)	15%
O=C(Nc1ccccc1)N1CCC(Oc2ccccc2)C1 (centres undefined)	0%
Cc1nnc(SCC(=O)Nc2ccc(N(C)C)cc2)[nH]c1=O	11µM*
CC(C)NC(=O)N1CNC(=O)C12CCN(C(=O)[C@@H](N)c1ccccc1)CC2	2%
COc1ccccc1NC(=O)c1ccc2c(Cl)c3c(nc2c1)CCCC3	12%
O=C(Nc1ccc2nc(SCC(=O)N3CCOCC3)sc2c1)c1cccc(Br)c1	-6%
COCC(=O)N[C@H](C)c1onc(C)c1C(=O)O	15%[44.1 µM]
COc1ccc(CCNC(=O)CCCn2c(=O)c3ccccc3n(CC(=O)Nc3c(C)cc(C)cc3C)c2=O)cc1OC	-7%
